We go through 40 molecules from PubChem BioAssay (Tox21).

Where “and” joins values, the source holds several entries; their conditions need not be identical. Equal entries are not always repeated. Inconclusive results are not listed. The source holds several records for some structures; these can differ, active in one and inactive in another. Calls of active or inactive are those of the source. The rule behind the calls is not given here.
% is set by controls: 0 for no effect and ±100 for the full control effect; potency is the fitted concentration of half-maximal effect.

The assay can be described thus: qHTS assay to identify small molecule antagonists of the estrogen related receptor signaling pathway with the pleiotropic PPARgamma coactivator (PGC) from Tox21 10K library (AID 1224841). Note: actives are mostly falling curves and most rising ones were filed inactive; nearly all actives have a fitted effect of over 50% in size. The following applies: PGC/ERR reporter cell line, ONE-Glo luciferase, 18 h; series mostly up to 92.4 µM; activity, negative = inhibition: at the top concentration. An excerpt:
U.S. Tox21 Program National Center for Advancing Translational Sciences [NCATS] NIH Chemical Genomics Center [NCGC] U.S. Environmental Protection Agency [EPA] National Institutes of Environmental Health Sciences [NIEHS] National Toxicology Program [NTP] U.S. Food and Drug Administration [FDA] Tox21 Assay Overview: Estrogen related receptors (ERRs), the first orphan nuclear receptors discovered, play an important role in the control of cellular energy metabolism. ERRs are required for high-energy production in response to the environmental challenges. The pleiotropic PPARgamma coactivator (PGC) is a major partner of ERR and a key regulator in energy homeostasis. Together they have been implicated in the etiology of metabolic disorders such as Type 2 diabetes and metabolic syndrome. ERR-alpha was also identified as an adverse marker for breast cancer progression; ERR-alpha-positive tumors have a poor prognosis. To screen and to identify environmental compounds that perturb the ERR and PGC/ERR signaling pathways could provide valuable information for potential therapeutic or preventive measures in the treatment of metabolic disease. For identifying PGC/ERR antagonists, PGC/ERR cell line (provided by NTP) has been used to screen Tox21 10K library.
Tox21 Assay Protocol Summary: The PGC/ERR cells were dispensed at 2,000 cells/5 ul/well in 1536-well white plates using a Multidrop dispenser. After the assay plates were incubated at a 37 C/5% CO2 incubator for 6 hours, 23 nL of compounds dissolved in DMSO, positive and negative controls or DMSO only was transferred to the assay plate by a pin tool. The plates were incubated at 37 C for 18 hours. 4 ul/well of One-Glo reagent was added into the assay plates using a Flying Reagent Dispenser. After 30-minute incubation at room temperature, the luminescence intensity in the plates was measured using a ViewLux plate reader.
Regarding `N=C1C=CC(=C(c2ccc(N)cc2)c2ccc(N)cc2)C=C1`, the Potency is 3.44 µM (active).

In the case of `O=C(O)c1ccc(Cl)c(Cl)c1`, the “activity, negative = inhibition” value was -9.46% (inactive). As to `Nc1cc(C(F)(F)F)ccc1S`, the Potency is 29.8 µM (active). The same measure, in the same setting: for `CC(C)(C)CC(C)(C)c1ccc(OCCOCC[N+](C)(C)Cc2ccccc2)cc1` the value was 27.3 µM (active) and 6.68 µM (active). With `Oc1ccc2c(c1)-c1ccccc1C2`, the “activity, negative = inhibition” value is 0.965% (inactive). The same measure, in the same setting: next, `CC(C)(C)C(=O)OCOC(=O)[C@@H]1N2C(=O)[C@@H](NC(=O)[C@H](N)c3ccccc3)[C@H]2SC1(C)C`: -8.61% [at 42.5 µM] (inactive). As to `O=c1[nH]sc2ccccc12`, the Potency was 27.3 µM (active). The same measure, in the same setting: next, `CC(C)=CCOc1ccc(/C=C/C(=O)c2ccc(OCC=C(C)C)cc2OCC(=O)O)cc1`: 21.1 µM (active); `OCc1c[nH]c2ccccc12`: 3.44 µM (active); `O=c1[nH]sc2cc(Cl)ccc12`: 0.298 µM (active). Still for that read-out and setting: for `ON=C1CCCC1` the value was 63.3 µM (active). Consider `CCCCN1C(=O)[C@@H]([C@H](O)C2CCCCC2)NC(=O)C12CCN(Cc1ccc(Oc3ccc(C(=O)O)cc3)cc1)CC2`, for which the “activity, negative = inhibition” value was -14.5% (inactive).

In the case of `NNc1nc(-c2ccccc2)cs1`, the “activity, negative = inhibition” value is -19.2% (inactive). Regarding `Cc1cc(=O)oc2cc(N(C)C)ccc12`, the “activity, negative = inhibition” value was 32.9% (inactive).

With `Cc1onc(-c2c(Cl)cccc2Cl)c1C(=O)N[C@@H]1C(=O)N2[C@@H]1SC(C)(C)[C@@H]2C(=O)O`, the “activity, negative = inhibition” value is -13.6% [at 42.5 µM] (inactive). Regarding `CN(C)[C@@H]1C(=O)C(C(N)=O)=C(O)[C@@]2(O)C(=O)C3=C(O)c4c(O)cccc4C[C@H]3C[C@@H]12`, the Potency is 26.6 µM (active).

Consider `NNc1nc(-c2ccc(N)cc2)cs1`, for which the Potency is 61.1 µM (active). In the case of `CCC(C)(C)C1CCCCC1OC(C)=O` (stereo not given), the “activity, negative = inhibition” value was 9.9% (inactive). On the same count and under the same terms, next, `Cc1c(C)c2c(c(C)c1OC(=O)CCC(=O)O)CC[C@@](C)(CCC[C@H](C)CCC[C@H](C)CCCC(C)C)O2`: 5.3% (inactive). In the case of `CCc1cc(Cc2cc(CC)cc(C(C)(C)C)c2O)c(O)c(C(C)(C)C)c1`, the Potency was 27.3 µM (active). The same measure, in the same setting: for `CCC(C)Nc1ccc(NC(C)CC)cc1` (stereo not given) the value was 8.8 µM (active). Consider `COc1ccc(-c2ccc3cc(C(=O)O)ccc3c2)cc1C12CC3CC(CC(C3)C1)C2`, for which the “activity, negative = inhibition” value was 29.6% [at 42.5 µM] (inactive). With `CCc1cc(SCc2sc(-c3ccc(C(F)(F)F)cc3)nc2CN2CCN(c3ccc(OC)cc3)CC2)ccc1OCC(=O)O`, the Potency is 19.3 µM (active).

Turning to `On1ccccc1=S`, the Potency is 3.4 µM (active). Still for that read-out and setting: next, `CCCC1O[C@@H]2C[C@H]3[C@@H]4CCC5=CC(=O)C=C[C@]5(C)[C@H]4[C@@H](O)C[C@]3(C)[C@]2(C(=O)CO)O1` (stereo not given in full): 48.6 µM (active); `Cc1[nH]cnc1C[C@H]1CCc2c(C)c3ccccc3n2C1=O`: 23.7 µM (active); `C=C(C)C(=O)OCC(O)COc1ccc(C(C)(C)c2ccc(OCC(O)COC(=O)C(=C)C)cc2)cc1` (stereo not given): 43.3 µM (active). The same measure, in the same setting: next, `OCCN(CCO)c1nc(N2CCCCC2)c2nc(N(CCO)CCO)nc(N3CCCCC3)c2n1`: 21.1 µM (active). Take `CCCCCCCCCOC(=O)c1ccc(O)cc1`: the “activity, negative = inhibition” value was 67.2% (inactive).

As for `Cc1cccc2c1cc1ccc3cccc4ccc2c1c34`, the “activity, negative = inhibition” value is -3.26% (inactive). The same measure, in the same setting: next, `CCCCCCCCCCC=O`: -1.77% (inactive). Same read-out and setting: for `CC(C)CCCCCCCCCCCCCCC(=O)O` the value was -31.2% (inactive).

Consider `CCCCCCCCCCCCc1ccc(O)cc1`, for which the Potency is 54.5 µM (active). Consider `O=C(c1ccc(F)cc1)C1CCN(CCn2c(=O)[nH]c3ccccc3c2=O)CC1`, for which the “activity, negative = inhibition” value was -27.5% [at 42.5 µM] (inactive). `CC(C)(C)NC(=O)[C@@H]1C[C@@H]2CCCC[C@@H]2CN1C[C@@H](O)[C@H](Cc1ccccc1)NC(=O)[C@H](CC(N)=O)NC(=O)c1ccc2ccccc2n1`: the Potency was 27.7 µM (active). Still for that read-out and setting: next, `CCCC(c1cc(C(C)(C)C)c(O)cc1C)c1cc(C(C)(C)C)c(O)cc1C`: 24.6 µM (active); `CC[C@@]1(O)C(=O)OCc2c1cc1n(c2=O)Cc2cc3c(CN(C)C)c(O)ccc3nc2-1`: 16.8 µM (active); `Nc1c2ccccc2nc2ccccc12`: 53.8 µM (active) and inactive. Still for that read-out and setting: next, `S=c1[nH]c2ccccc2s1`: 6.11 µM (active). In the case of `O=C(OCC(COC(=O)c1ccccc1)(COC(=O)c1ccccc1)COC(=O)c1ccccc1)c1ccccc1`, the “activity, negative = inhibition” value is 15.2% (inactive).
